Rac1 wt GTP bind: wildtype Rac1 GTP binding modulators, primary screen, biochemical, GST-Rac1 beads, flow cytometry, multiplex. 0.27% of 190,000 active. AID 757, 2007. Ras-related C3 botulinum toxin substrate 1 (Homo sapiens), P63000. fluorescent GTP binding; actives lie on both sides; 0 = cold GTP competed, 100 = untreated. GTP binding activity (% of control), % at 10 µM;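 active means GTP binding activity at least 20 points away from the 100% control level, either lower or higher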
Cdc42 wt: modulators of GTP binding to wildtype Cdc42, primary screen, biochemical, multiplex bead flow cytometry, Bodipy-GTP | Cell division control protein 42 homolog (Homo sapiens), P60953 | AID 761, 2007 | percent activity (GTP binding), % at 10 µM | 0.2% of 190,000 active | GST-Cdc42 beads; actives lie on both sides;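 active means percent activity GTP binding at least 20 points away from the 100% baseline, either down as inhibitor or up as activator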;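 further: median bead fluorescence of bound Bodipy-FL-GTP at 100 nM; below 100% means less GTP binding so inhibitor and above means activator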
Target sequence (P60953 whole entry, looked up): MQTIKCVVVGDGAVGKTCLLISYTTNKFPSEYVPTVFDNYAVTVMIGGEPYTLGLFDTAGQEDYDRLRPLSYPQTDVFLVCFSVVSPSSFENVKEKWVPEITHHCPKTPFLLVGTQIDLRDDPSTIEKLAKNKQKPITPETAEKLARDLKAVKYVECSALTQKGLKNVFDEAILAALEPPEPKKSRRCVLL
HRas wt GTP bind: modulators of GTP binding to HRas wildtype, primary screen, biochemical, bead-based flow cytometry, multiplex | AID 759, 2007 | GST-Ras wt beads, Bodipy-FL-GTP binding; actives lie on both sides | GTP binding activity, % at 10 µM | GTPase HRas (Homo sapiens), P01112 | 0.14% of 190,000 active;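 active means GTP binding activity at least 20% away from the 100% baseline, either lowered as inhibitor or raised as activator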
Target sequence (P01112 whole entry, looked up): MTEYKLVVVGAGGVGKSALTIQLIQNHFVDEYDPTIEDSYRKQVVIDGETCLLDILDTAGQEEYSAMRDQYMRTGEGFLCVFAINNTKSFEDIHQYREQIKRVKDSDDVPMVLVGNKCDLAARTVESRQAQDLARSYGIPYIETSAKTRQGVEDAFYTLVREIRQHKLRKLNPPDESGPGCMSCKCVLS
Rab2A wt mod: modulators of GTP binding to Rab2A wildtype, primary screen, biochemical, dog, bead-based flow cytometry, multiplex; Ras-related protein Rab-2A (Canis lupus familiaris), P61105; GST-Rab2 wt beads, Bodipy-GTP binding; GTP binding activity, % at 10 µM; 0.19% of 190,000 active; AID 760, 2007;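 active means GTP binding activity at least 20 points away from 100%, either lowered or raised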
Rab7 wt modul: modulators of GTP binding to Rab7, primary screen, biochemical, wildtype, multiplex bead flow cytometry; GST-Rab7 beads, fluorescent GTP binding; actives lie on both sides; untreated = 100%, excess cold GTP = 0%; GTP binding activity (percent of control), % at 10 µM; 0.055% of 190,000 active;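 active means fluorescent GTP binding to Rab7 beads changed by at least 20 points from the 100% baseline, either direction, mostly lower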;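 further: median green fluorescence of bound Bodipy-FL-GTP per Rab7 bead population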
Rac1 mut GTP: GTP binding modulators of activated mutant Rac1, primary screen, biochemical, bead-based flow cytometry, multiplex, fluorescent GTP; Ras-related C3 botulinum toxin substrate 1 (Homo sapiens), P63000; GST-Rac1 activated beads; actives lie on both sides; 100% means binding = to untreated wells; percent activity (GTP binding), % at 10 µM; 0.11% of 190,000 active; AID 764, 2007;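 active means GTP binding at least 20 percentage points away from the 100% baseline, in either direction, so actives lie on both sides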
Of the large screens only hits and unclear results are named; the others gave an inactive call; [ ] = another dose, or the depositor's remark. Most compounds without a hit are left out; they make up all but 0.4% or so of the library.

COc1cc2c(cc1OC)-c1cc(NCc3ccccn3)nc(=O)n1CC2	Cdc42 wt 79, HRas wt GTP bind 79
COc1ccc(/C=C2\SC(=S)N(CCCC(=O)NNC(=O)c3ccccc3O)C2=O)cc1	Rac1 wt GTP bind 79, Cdc42 wt 78
Cc1nnc2ccc(-c3cccc(NC(=O)c4ccc(Cl)nc4)c3)nn12	none
CC(=O)Nc1ccc(S(=O)(=O)N2CCN(Cc3cccc([N+](=O)[O-])c3)CC2)cc1	none
COc1cc(/C=N/NC(=O)CN(Cc2ccco2)S(=O)(=O)c2ccccc2)ccc1O	Rac1 wt GTP bind 77
COc1cc(/C=C/CN2CCN(CCC(C)C)C(CCO)C2)ccc1O (stereo unspecified)	none
COc1ccc2c(C)nc(N/C(N)=N/S(=O)(=O)c3ccc(C)cc3)nc2c1	Rac1 wt GTP bind 77
COc1cc(SC#N)ccc1N=Cc1c(C)[nH]n(-c2ccc(C)c(C)c2)c1=O	Rac1 wt GTP bind 78.0, Rab2A wt mod 79.0
C/C(N)=C(/C#N)C(=O)CSc1nc2ccccc2n1CC(C)C	none
COc1ccccc1CNC(=O)c1c(N)n(CCCN2CCOCC2)c2nc3ccccc3nc12	Rac1 wt GTP bind 78
O=C(Oc1ccc(C(=S)N2CCOCC2)cc1Br)c1cc(Cl)ccc1Cl	none
Cc1nn(-c2ccc(F)cc2)c(Cl)c1/C=C(\CCC(=O)O)c1nc2ccccc2s1	Rac1 wt GTP bind 72, Cdc42 wt 68, Rab2A wt mod 76, Rab7 wt modul 79, Rac1 mut GTP 65
OC(CNCCc1ccc(Cl)cc1)COc1ccc2ccccc2c1 (stereo unspecified)	Cdc42 wt 77, Rab2A wt mod 78, Rac1 mut GTP 77
CCCN1C(=O)/C(=C\C=C2/Sc3ccccc3N2CC)SC1=S	Rac1 wt GTP bind 69.0, Cdc42 wt 73.0, HRas wt GTP bind 68.0, Rab2A wt mod 74.0, Rab7 wt modul 77.0, Rac1 mut GTP 75.0
Cc1ccc2nc3ccc(N4CCCC4)nn3c(=O)c2c1	none
OC(c1ccc(OCc2ccccc2)cc1)c1nnc(-c2ccccc2)o1 (stereo unspecified)	Rac1 wt GTP bind 74.0, Cdc42 wt 75.0, Rac1 mut GTP 78.0
COc1ccc(-c2nnc(CSc3nc4ccccc4c(=O)n3C)o2)cc1OC	Rac1 wt GTP bind 120[activator]
Cc1cccc2sc(NNC(=O)c3cc(=O)c4ccccc4o3)nc12	Cdc42 wt 77, Rac1 mut GTP 74
Cn1c(SCc2nnc(-c3ccccc3)o2)nc2ccccc21	none
CCOc1cc(C2c3c(-c4ccccc4)n[nH]c3C(=O)N2c2ccc(C(=O)O)cc2)ccc1O (stereo unspecified)	Rac1 wt GTP bind 59, Cdc42 wt 79, Rab2A wt mod 79, Rac1 mut GTP 74
NS(=O)(=O)c1ccc(N2N=C(c3ccccc3)CC2c2ccccc2)cc1 (stereo unspecified)	Cdc42 wt 71
Cc1nnc(NC(=O)CSc2ccc3nnc(-c4ccccn4)n3n2)s1	none
COC(=O)/C(=C/c1ccco1)NC(=O)c1ccco1	none
C=CC#CC[N+]1(CC#Cc2ccccc2)CCOCC1	Rac1 wt GTP bind 128[activator]
Cc1sc2nc3c(SC(C)C(=O)O)cc(C(=O)c4ccccc4O)cn3c(=O)c2c1C (stereo unspecified)	Rac1 wt GTP bind 75
